Reference: the supplement of paper PMC6897291
Values joined by “and” are separate entries in the source; they are usually repeats but may differ in a detail not shown here. Equal values may be shown once.

What was measured:
[1] = tested on: U-2932; experiment: growth inhibition by drug alone (1 - RLU/untreated control) (fraction); higher = stronger inhibition; details: 177Lu-lilotomab satetraxetan 0 ug/ml
How it was run: (§1)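 Compound doses on the pre-printed Selleck Cambridge Cancer Compound library plates were 10/100 nM for RIVA cells and 10/1,000 nM for U-2932 cells, seeded at 3,000 cells/well. Before seeding, cells were washed after 18 h with or without a radiolabelled anti-CD37 antibody conjugate (~600 MBq/mg; 0.5 µg/ml RIVA, 1 µg/ml U-2932). Growth inhibition was derived from RealTime-Glo luminescence relative to untreated no-drug control wells. Readings were taken daily starting on day 3, each after 1 h at 37°C, and each well's RLU was divided by the mean of 48 such wells per plate and subtracted from 1.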

[2] = tested on: RIVA; experiment: as above; details: 177Lu-lilotomab satetraxetan 0 ug/ml
How it was run: as §1

[3] = tested on: U-2932; experiment: growth inhibition by drug plus 177Lu-lilotomab satetraxetan (1 - RLU/untreated control) (fraction); higher = stronger inhibition; details: 177Lu-lilotomab satetraxetan 1 ug/ml
How it was run: as §1

[4] = tested on: RIVA; experiment: as above; details: 177Lu-lilotomab satetraxetan 0.5 ug/ml
How it was run: as §1

SMILES | growth inhibition by drug alone ([1]; 10 nM, time (day): 3) | growth inhibition by drug alone ([1]; 10 nM, time (day): 4) | growth inhibition by drug alone ([1]; 10 nM, time (day): 5) | growth inhibition by drug alone ([1]; 10 nM, time (day): 6) | growth inhibition by drug alone ([1]; 1000 nM, time (day): 3) | growth inhibition by drug alone ([1]; 1000 nM, time (day): 4) | growth inhibition by drug alone ([1]; 1000 nM, time (day): 5) | growth inhibition by drug alone ([1]; 1000 nM, time (day): 6) | growth inhibition by drug alone ([2]; 10 nM, time (day): 3) | growth inhibition by drug alone ([2]; 10 nM, time (day): 4) | growth inhibition by drug alone ([2]; 10 nM, time (day): 5) | growth inhibition by drug alone ([2]; 10 nM, time (day): 6) | growth inhibition by drug alone ([2]; 100 nM, time (day): 3) | growth inhibition by drug alone ([2]; 100 nM, time (day): 4) | growth inhibition by drug alone ([2]; 100 nM, time (day): 5) | growth inhibition by drug alone ([2]; 100 nM, time (day): 6) | growth inhibition by drug plus 177Lu-lilotomab satetraxetan ([3]; 10 nM, time (day): 3) | growth inhibition by drug plus 177Lu-lilotomab satetraxetan ([3]; 10 nM, time (day): 4) | growth inhibition by drug plus 177Lu-lilotomab satetraxetan ([3]; 10 nM, time (day): 5) | growth inhibition by drug plus 177Lu-lilotomab satetraxetan ([3]; 10 nM, time (day): 6) | growth inhibition by drug plus 177Lu-lilotomab satetraxetan ([3]; 1000 nM, time (day): 3) | growth inhibition by drug plus 177Lu-lilotomab satetraxetan ([3]; 1000 nM, time (day): 4) | growth inhibition by drug plus 177Lu-lilotomab satetraxetan ([3]; 1000 nM, time (day): 5) | growth inhibition by drug plus 177Lu-lilotomab satetraxetan ([3]; 1000 nM, time (day): 6) | growth inhibition by drug plus 177Lu-lilotomab satetraxetan ([4]; 10 nM, time (day): 3) | growth inhibition by drug plus 177Lu-lilotomab satetraxetan ([4]; 10 nM, time (day): 4) | growth inhibition by drug plus 177Lu-lilotomab satetraxetan ([4]; 10 nM, time (day): 5) | growth inhibition by drug plus 177Lu-lilotomab satetraxetan ([4]; 10 nM, time (day): 6) | growth inhibition by drug plus 177Lu-lilotomab satetraxetan ([4]; 100 nM, time (day): 3) | growth inhibition by drug plus 177Lu-lilotomab satetraxetan ([4]; 100 nM, time (day): 4) | growth inhibition by drug plus 177Lu-lilotomab satetraxetan ([4]; 100 nM, time (day): 5) | growth inhibition by drug plus 177Lu-lilotomab satetraxetan ([4]; 100 nM, time (day): 6)
CC(C)(C)c1[nH]cnc1/C=c1\[nH]c(=O)/c(=C/c2ccccc2)[nH]c1=O [NPI-2358 (Plinabulin)] | 0.142 | 0.0848 | 0.0507 | -0.0221 | 0.964 | 0.971 | 0.974 | 0.98 | 0.00478 | -0.0503 | -0.112 | -0.272 | 0.941 | 0.953 | 0.959 | 0.963 | 0.0693 | 0.123 | 0.165 | 0.213 | 0.968 | 0.975 | 0.98 | 0.984 |  |  |  |  |  |  |  | 
CN1C(=O)C(Cc2c[nH]c3ccccc23)NC1=S (stereo not drawn) [Necrostatin-1] |  |  |  |  |  |  |  |  | -0.0747 | -0.159 | -0.218 | -0.441 | -0.34 | -0.362 | -0.408 | -0.562 | -0.059 | -0.0156 | 0.00349 | 0.0946 | -0.0506 | 0.00685 | 0.0586 | 0.224 |  |  |  |  |  |  |  | 
CC(C)c1ccc(Cn2ccc3c4c(N)nc(NC5CC5)nc4ccc32)cc1 |  |  |  |  |  |  |  |  |  |  |  |  |  |  |  |  | 0.151 | 0.196 | 0.261 | 0.274 | 0.982 | 0.983 | 0.986 | 0.989 | 0.658 | 0.702 | 0.716 | 0.712 | 0.787 | 0.778 | 0.786 | 0.799
O=c1cc(-c2cccc3c2Sc2ccccc2S3)oc(N2CCOCC2)c1 |  |  |  |  |  |  |  |  | -0.212 | -0.223 | -0.243 | -0.318 | -0.0838 | -0.0652 | -0.119 | -0.19 | -0.0246 | -0.00365 | 0.0233 | 0.166 | -0.108 | -0.0389 | -0.0219 | 0.0537 | 0.36 | 0.504 | 0.522 | 0.526 | 0.335 | 0.399 | 0.405 | 0.382
C/C(=C\C(=O)Nc1ccccc1C(=O)O)c1ccc2ccccc2c1 |  | 0.0133 and 0.0332 |  |  | -0.0224 and -0.014 |  | -0.0613 and -0.0571 | -0.273 and -0.127 |  |  | -0.0819 and -0.194 | -0.258 and -0.514 |  |  |  |  | -0.0301 and -0.033 |  | 0.025 and 0.0323 |  | -0.0817 and -0.0426 |  |  | 0.0333 and 0.0305 | 0.404 and 0.42 | 0.545 and 0.538 | 0.571 and 0.547 | 0.581 and 0.558 | 0.399 and 0.427 | 0.502 and 0.474 | 0.502 and 0.482 | 0.484 and 0.467
CO[C@H]1C[C@@H]2CC[C@@H](C)[C@@](O)(O2)C(=O)C(=O)N2CCCC[C@H]2C(=O)O[C@H]([C@H](C)C[C@@H]2CC[C@@H](OCCO)[C@H](OC)C2)CC(=O)[C@H](C)/C=C(\C)[C@@H](O)[C@@H](OC)C(=O)[C@H](C)C[C@H](C)/C=C/C=C/C=C/1C [Everolimus (RAD001)] |  |  |  |  |  |  |  |  | 0.776 | 0.768 | 0.744 | 0.653 | 0.811 | 0.826 | 0.827 | 0.801 | 0.69 | 0.625 | 0.558 | 0.538 | 0.719 | 0.729 | 0.706 | 0.702 | 0.821 | 0.838 | 0.833 | 0.788 | 0.833 | 0.865 | 0.876 | 0.873
OCCn1cc(-c2ccc3c(c2)CC/C3=N\O)c(-c2ccncc2)n1 |  |  |  |  |  |  |  |  | -0.166 | -0.13 | -0.183 | -0.335 | -0.39 | -0.208 | -0.171 | -0.236 | -0.00182 | 0.0536 | 0.0736 | 0.0788 | -0.118 | -0.0611 | -0.0101 | 0.0758 | 0.513 | 0.569 | 0.578 | 0.59 | 0.436 | 0.551 | 0.585 | 0.602
Cc1cccc(-c2[nH]c(C(C)(C)C)nc2-c2ccc3nccnc3c2)n1 |  |  |  |  |  |  |  |  | -0.0404 | -0.00935 | -0.0953 | -0.422 | -0.418 | -0.28 | -0.32 | -0.559 | 0.0382 | 0.108 | 0.172 | 0.201 | 0.0486 | 0.0781 | 0.126 | 0.19 | 0.595 | 0.633 | 0.644 | 0.65 | 0.316 | 0.428 | 0.434 | 0.447
CC(C)n1c(/C=C/C(O)CC(O)CC(=O)O)c(-c2ccc(F)cc2)c2ccccc21 (stereo not drawn) [Fluvastatin sodium (Lescol)] |  |  |  |  |  |  |  |  |  |  |  |  |  |  |  |  | -0.0533 | 0.0114 | 0.0651 | 0.148 | 0.00838 | 0.0135 | 0.0456 | 0.221 | 0.511 | 0.544 | 0.565 | 0.555 | 0.516 | 0.511 | 0.53 | 0.525
C[C@@H]1CCN(C(=O)CC#N)C[C@@H]1N(C)c1ncnc2[nH]ccc12 |  |  |  |  |  |  | -0.0604 and -0.0478 |  |  |  |  | -0.145 and -0.158 |  |  |  | -0.23 and -0.152 | -0.0798 and -0.0527 |  |  |  | -0.1 and -0.107 |  |  |  | 0.396 and 0.421 | 0.461 and 0.516 | 0.484 and 0.536 | 0.5 and 0.538 | 0.367 and 0.379 | 0.424 and 0.434 | 0.412 and 0.435 | 0.396 and 0.419
C[C@]12CC[C@H](O)CC1=CC[C@@H]1[C@@H]2CC[C@]2(C)C(c3cccnc3)=CC[C@@H]12 [Abiraterone (CB-7598)] | 0.158 | 0.102 | -0.102 | -0.0433 | 0.0352 | -0.0224 | -0.154 | -0.164 | -0.0346 | -0.0301 | -0.224 | -0.618 | -0.373 | -0.274 | -0.381 | -0.72 | 0.0329 | 0.0754 | 0.164 | 0.196 | -0.00601 | 0.0151 | 0.0665 | 0.163 |  |  |  |  |  |  |  | 
